Among the test systems are CSF1R-autoinhibited; CSF1R; CSK; CSNK1A1L; CSNK1A1; CSNK1D; CSNK1E; CSNK1G1; CSNK1G2; CSNK1G3; CSNK2A1; CSNK2A2; DAPK1; DAPK2; DAPK3; DDR1.
What all share (settings): concentration: 1 μM, replicates: in singlicate; n = 1
The subject of a further assay is T1, CTK.
T1 construct: gene MATK

For another assay, the system named is T2, DCAMKL1.
T2 construct: gene DCLK1

For a further assay, the system named is T3, DCAMKL2.
T3 construct: gene DCLK2

The test system of the next assay is T4, DCAMKL3.
T4 construct: gene DCLK3
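Further: KINOMEscan kinase panel screen.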

In the case of `Cl.Cl.c1ccc(-c2cc3ccncc3cc2OC2CCNCC2)cc1` [GSK1122999], the “%Inh” value in the assay on CSF1R-autoinhibited was determined as 5%; with CSF1R, 49%; in the assay on CSK, 0%; with CSNK1A1L, 23%; in the assay with CSNK1A1, 16%; in the assay with CSNK1D it was 0%. Besides, the “%Inh” value stood at 41% with CSNK1E; 14% in the assay with CSNK1G1; 0% in the assay with CSNK1G2; 27% with CSNK1G3; 0% in the assay with CSNK2A1; 27% in the assay on CSNK2A2. Also, the “%Inh” value in the assay with CTK worked out at 0%; with DAPK1, 93.5%; in the assay with DAPK2, 66%; in the assay with DAPK3, 98.8%; in the assay on DCAMKL1, 19%; with DCAMKL2, 0%. In addition, the “%Inh” value in the assay on DCAMKL3 turned out to be 30%; in the assay on DDR1, 9%.

For `Cl.Fc1ccccc1COc1ccc(Nc2ncnc3ccc(-c4nnc(C(F)(F)F)o4)cc23)cc1Cl` [GW424170], the “%Inh” value was 0% in the assay on CSF1R-autoinhibited; 6% in the assay with CSF1R; 0% in the assay on CSK; 0% in the assay on CSNK1A1L; 0% in the assay with CSNK1A1; 5% in the assay on CSNK1D. The “%Inh” value in the assay on CSNK1E is given as 22%; in the assay on CSNK1G1, 0%; in the assay on CSNK1G2, 0%; with CSNK1G3 it was 30%; in the assay on CSNK2A1, 0%; in the assay with CSNK2A2 it was 15%. The “%Inh” value in the assay on CTK is given as 0%; in the assay with DAPK1, 0%; in the assay with DAPK2, 0%; in the assay with DAPK3 it was 5%; with DCAMKL1, 10%; in the assay with DCAMKL2, 1%. Moreover, the “%Inh” value in the assay with DCAMKL3 stood at 7%; with DDR1, 6%.

In the case of `NC(=O)c1sc(-n2cnc3ccccc32)cc1OCc1ccccc1F` [GSK1024306], the “%Inh” value in the assay with CSF1R-autoinhibited came out at 24%; with CSF1R, 0%; with CSK it was 0%; in the assay on CSNK1A1L, 0%; with CSNK1A1, 0%; in the assay with CSNK1D, 17%. Further, the “%Inh” value worked out at 20% in the assay on CSNK1E; 0% with CSNK1G1; 0% with CSNK1G2; 18% in the assay with CSNK1G3; 10% with CSNK2A1; 6% in the assay on CSNK2A2. Further, the “%Inh” value in the assay on CTK came to 12%; in the assay on DAPK1, 3%; with DAPK2 it was 0%; in the assay on DAPK3, 0%; in the assay on DCAMKL1, 0%; in the assay with DCAMKL2 it was 1%. For the same compound, the entries for the “%Inh” value with DCAMKL3 and in the assay on DDR1 were 0% and 19%, respectively.

Regarding `Nc1nccc2scc(-c3ccc4c(c3)CCN4C(=O)Cc3cc(F)ccc3F)c12` [GSK2587663], the “%Inh” value with CSF1R-autoinhibited came out at 0%; in the assay on CSF1R it was 67%; in the assay with CSK, 0%; with CSNK1A1L it was 1%; in the assay on CSNK1A1, 0%; in the assay with CSNK1D it was 14%. For the same compound, the “%Inh” value amounted to 62% in the assay with CSNK1E; 0% with CSNK1G1; 0% in the assay with CSNK1G2; 10% in the assay on CSNK1G3; 0% in the assay on CSNK2A1; 7% in the assay with CSNK2A2. Also, the “%Inh” value in the assay on CTK amounted to 0%; with DAPK1, 27%; with DAPK2, 2%; in the assay with DAPK3 it was 7%; with DCAMKL1 it was 14%; in the assay on DCAMKL2 it was 8%. Besides, the “%Inh” value was determined as 11% with DCAMKL3 and 10% in the assay on DDR1.

Consider `CN1CCC(n2cnc(-c3ccc(F)cc3)c2-c2ccnc(NC3CCNCC3)n2)CC1` [SB-229482], for which the “%Inh” value in the assay with CSF1R-autoinhibited amounted to 47%; with CSF1R it was 16%; in the assay with CSK it was 0%; in the assay on CSNK1A1L it was 28%; in the assay on CSNK1A1, 95.1%; in the assay on CSNK1D it was 92.1%. The “%Inh” value came to 93.4% in the assay with CSNK1E; 0% in the assay on CSNK1G1; 0% with CSNK1G2; 0% in the assay with CSNK1G3; 12% in the assay on CSNK2A1; 21% with CSNK2A2. In addition, the “%Inh” value stood at 9% in the assay on CTK; 14% with DAPK1; 15% in the assay with DAPK2; 0% with DAPK3; 0% in the assay on DCAMKL1; 16% in the assay on DCAMKL2. Further, the “%Inh” value in the assay with DCAMKL3 was 16%; in the assay on DDR1 it was 0%.

On to `FC(F)(F)c1cc(Nc2nccc(-c3c(-c4ccc(Cl)cc4)nn4ncccc34)n2)ccc1Cl` [GW829351], for which the “%Inh” value in the assay with CSF1R-autoinhibited was determined as 0%; in the assay with CSF1R it was 0%; with CSK, 0%; in the assay on CSNK1A1L it was 0%; in the assay on CSNK1A1, 0%; in the assay with CSNK1D, 81%. For the same compound, the “%Inh” value with CSNK1E came out at 79%; with CSNK1G1, 0%; in the assay on CSNK1G2 it was 0%; in the assay with CSNK1G3 it was 0%; with CSNK2A1, 0%; in the assay with CSNK2A2 it was 11%. In addition, the “%Inh” value is reported as 14% in the assay with CTK; 0% in the assay on DAPK1; 0% in the assay on DAPK2; 12% with DAPK3; 0% with DCAMKL1; 0% in the assay with DCAMKL2. Besides, the “%Inh” value is 0% in the assay with DCAMKL3 and 78% with DDR1.

Regarding `N#Cc1ccc(Oc2ccc(Nc3ncnc4cc[nH]c34)cc2Cl)cc1`, the “%Inh” value is on record as 3% in the assay with CSF1R-autoinhibited; 7% in the assay on CSF1R; 33% with CSK; 15% in the assay on CSNK1A1L; 2% with CSNK1A1; 5% in the assay with CSNK1D. Also, the “%Inh” value with CSNK1E came to 7%; in the assay with CSNK1G1, 8%; with CSNK1G2, 25%; in the assay on CSNK1G3, 21%; in the assay with CSNK2A1, 48%; in the assay on CSNK2A2 it was 24%. In addition, the “%Inh” value in the assay with CTK amounted to 5%; in the assay on DAPK1, 30%; with DAPK2, 16%; in the assay with DAPK3, 15%; in the assay with DCAMKL1, 9%; in the assay on DCAMKL2 it was 24%. Also, the “%Inh” value with DCAMKL3 was found to be 20%; in the assay with DDR1, 9%.

Consider `O=C(NCCCN1CCCC1=O)c1cnc(NCc2cc(Cl)ccc2Cl)nc1NC1CCNCC1`, for which the “%Inh” value is reported as 1% with CSF1R-autoinhibited; 100% in the assay on CSF1R; 0% in the assay on CSK; 1% in the assay on CSNK1A1L; 36% in the assay on CSNK1A1; 28% with CSNK1D. Moreover, the “%Inh” value with CSNK1E is on record as 87%; in the assay with CSNK1G1, 1%; in the assay on CSNK1G2, 0%; in the assay with CSNK1G3, 0%; in the assay on CSNK2A1, 0%; with CSNK2A2, 7%. Besides, the “%Inh” value is recorded as 5% in the assay with CTK; 14% in the assay with DAPK1; 0% in the assay on DAPK2; 0% in the assay with DAPK3; 17% with DCAMKL1; 12% with DCAMKL2. Further, the “%Inh” value in the assay with DCAMKL3 and with DDR1 was 0% each time.

Regarding `O=C(Nc1n[nH]c2nc(-c3ccco3)c(Br)cc12)c1ccc(CN2CCCC2)cc1.O=C(O)[C@H](O)[C@@H](O)C(=O)O` [SB-742352], the “%Inh” value turned out to be 0% with CSF1R-autoinhibited; 71% in the assay on CSF1R; 0% in the assay on CSK; 0% with CSNK1A1L; 0% in the assay with CSNK1A1; 0% with CSNK1D. Further, the “%Inh” value in the assay on CSNK1E was found to be 0%; in the assay with CSNK1G1, 0%; with CSNK1G2 it was 0%; in the assay on CSNK1G3, 0%; in the assay with CSNK2A1, 0%; in the assay with CSNK2A2 it was 29%. Moreover, the “%Inh” value in the assay on CTK came out at 15%; in the assay on DAPK1 it was 0%; with DAPK2, 0%; in the assay with DAPK3, 0%; with DCAMKL1 it was 0%; in the assay on DCAMKL2, 0%. For the same compound, the “%Inh” value in the assay with DCAMKL3 turned out to be 28%; in the assay on DDR1, 19%.

Consider `Nc1n[nH]c2nnc(-c3ccccc3)cc12` [SB-517389], for which the “%Inh” value amounted to 0% in the assay on CSF1R-autoinhibited; 18% in the assay with CSF1R; 0% with CSK; 10% with CSNK1A1L; 0% in the assay on CSNK1A1; 6% with CSNK1D. The “%Inh” value in the assay on CSNK1E is on record as 28%; with CSNK1G1, 7%; in the assay on CSNK1G2, 0%; in the assay with CSNK1G3, 17%; in the assay on CSNK2A1 it was 0%; in the assay with CSNK2A2, 16%. In addition, the “%Inh” value came out at 0% with CTK; 28% in the assay on DAPK1; 0% with DAPK2; 17% with DAPK3; 11% with DCAMKL1; 0% in the assay on DCAMKL2. In addition, the figures for the “%Inh” value in the assay on DCAMKL3 and in the assay on DDR1 were 29% and 9%, respectively.

In the case of `Cn1ccc2ncnc(Nc3ccc(Oc4cccc(Cl)c4)c(Cl)c3)c21`, the “%Inh” value is reported as 1% in the assay with CSF1R-autoinhibited; 17% in the assay on CSF1R; 46% in the assay with CSK; 16% with CSNK1A1L; 14% in the assay with CSNK1A1; 10% with CSNK1D. Besides, the “%Inh” value in the assay on CSNK1E amounted to 0%; with CSNK1G1 it was 6%; with CSNK1G2, 0%; with CSNK1G3 it was 0%; with CSNK2A1, 0%; in the assay on CSNK2A2, 39%. Besides, the “%Inh” value in the assay with CTK was 45%; with DAPK1, 18%; with DAPK2, 0%; in the assay on DAPK3, 0%; in the assay with DCAMKL1 it was 43%; with DCAMKL2, 5%. Moreover, the “%Inh” value in the assay with DCAMKL3 and in the assay with DDR1 was 0% each time.

As for `COC(=O)c1cccc(NC(=O)NCCNc2ccnc(Nc3ccc(F)cc3)n2)c1` [GSK1379883], the “%Inh” value was 0% in the assay with CSF1R-autoinhibited; 14% in the assay on CSF1R; 0% in the assay with CSK; 4% in the assay with CSNK1A1L; 0% in the assay on CSNK1A1; 3% in the assay with CSNK1D. Besides, the “%Inh” value was 29% with CSNK1E; 0% in the assay with CSNK1G1; 0% in the assay with CSNK1G2; 25% with CSNK1G3; 0% in the assay with CSNK2A1; 23% in the assay on CSNK2A2. For the same compound, the “%Inh” value in the assay on CTK is listed as 0%; in the assay on DAPK1, 0%; with DAPK2, 0%; in the assay with DAPK3 it was 13%; in the assay with DCAMKL1, 88%; in the assay with DCAMKL2 it was 0%. Also, the “%Inh” value turned out to be 24% in the assay with DCAMKL3 and 0% in the assay on DDR1.

(Values after publication PMC5540273 (PLoS ONE, 2017).)
